Experimental data taken from PubChem BioAssay (NCATS).
Inconclusive results are not listed. Activity calls are given as the source filed them. Unless noted, calls come from the whole dose curve; as a rule, active = well fitted curve in either direction with a large enough effect (not every such curve was filed as active); inconclusive = small, poorly fitted or top-dose-only effect, or another doubt; inactive = flat fitted curve, though single readings scatter.

What was measured:
[1] = target: Lysosomal acid glucosylceramidase (Homo sapiens) (UniProt P04062); assay: Glucocerebrosidase-p2 (AID 348; in the data active = potency below about 10 µM; note: potency is the fitted concentration of half-maximal effect); conditions: purified GBA, blue fluorogenic substrate, 40 min
Procedure, shortened: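 Normal human glucocerebrosidase (0.2 nM) with blue fluorogenic substrate (80 uM final) in citrate/phosphate pH 5.9 with 10mM sodium taurocholate, 0.01% tween-20; 40 min RT, NaOH/glycine stop; fluorescence Ex 365/Em 440; AC50 from a titration from 0.6 nM upwards.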

[2] = AP1 Signaling Pathway (AID 357); conditions: ME-180 AP-1-bla reporter, EGF-induced, beta-lactamase ratio, 5 h; at 7.69 µM (top of the series) unless noted; note: % is set by controls: 0 for no effect and ±100 for the full control effect
Procedure, shortened: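 ME-180 cells with beta-lactamase reporter under AP-1 response element, stimulated with EC50 EGF; compounds tested in titration series, 5 h at 37 °C. CCF4 substrate added 2.5 h at room temperature; 460/530 nm emission ratio gave %activity and AC50.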

[3] = target: Cytochrome P450 1A2 (Homo sapiens) (UniProt P05177); assay: p450-cyp1a2 (AID 410; calls by dose curve; note: potency is the fitted concentration of half-maximal effect;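 for activity change, negative = inhibition: -100% = full effect of reference inhibitor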); conditions: recombinant CYP1A2, luciferin-ME demethylation, luminescence; series mostly up to 57 µM
Procedure, shortened: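 20nM CYP1A2, 100uM Luciferin-ME (=Km), 100mM KPO4; cpd 10 min RT; +NADPH regen, 60 min RT; stop/detect 20 min; luminescence. Normalized to furafylline 57 uM = full inhibition.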

[4] = NFAT Signaling Pathway (AID 444); conditions: Jurkat NFAT-bla M1, carbachol, beta-lactamase ratio, 5 h; at 7.69 µM (top of the series) unless noted;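 note: carbachol stimulus at about its EC50 of 1 µM final; % is set by controls: 0 for no effect and ±100 for the full control effect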
Procedure, shortened: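 Jurkat cells carrying an NFAT-driven β-lactamase reporter and co-transfected muscarinic M1 receptor were treated with compound plus carbachol (1 uM final, an EC50 level) for 5 h at 37 °C. CCF4 loading followed for 1 h at RT; 460/530 nm ratio gave %activity.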

[5] = Stat Signaling Pathway (AID 446); conditions: ME-180 (cervical carcinoma) SIE beta-lactamase reporter, IL-6 stimulated, 5 h; at 7.69 µM (top of the series) unless noted;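 note: ME-180 cervical cancer cells given 40 pM IL-6 alongside compound; SIE-controlled beta-lactamase reporter measured as 460/530 nm FRET emission ratio; % is set by controls: 0 for no effect and ±100 for the full control effect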
Procedure, shortened: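 Compound effects on IL-6-induced STAT reporter activity were measured in ME-180 cells. After overnight culture, cells were co-treated with 40 pM IL-6 for 5 hrs before beta-lactamase substrate loading at room temperature.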

[6] = target: Glucocorticoid receptor (Homo sapiens) (UniProt P04150); assay: GR-EFC Redistribution (AID 451; calls by dose curve; note: potency is the fitted concentration of half-maximal effect); conditions: CHO-K1 GR-EFC translocation, beta-gal luminescence, 2 h
Procedure, shortened: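 CHO-K1 cells stably expressing nuclear-localized β-gal enzyme acceptor and GR fused C-terminally to the enzyme donor fragment; ligand-driven nuclear translocation restores β-gal by complementation. Compounds titrated up to 46 uM final, 2 h at 37 °C; luminescence read.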

[7] = target: Mitogen-activated protein kinase 10 (Mus musculus) (UniProt Q61831); assay: JNK3 AlphaScreen Assay (AID 530); conditions: JNK3 lysate, c-Jun phosphorylation; series mostly up to 57.1 µM;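 note: kinase came from lysate of stimulated human HepG2 cells; signal reports phosphorylation of biotinylated GST-cJun 1-79 at Ser73 with 10 µM ATP; % is set by controls: 0 for no effect and ±100 for the full control effect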
Procedure, shortened: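 Biotinylated GST-cJun(1-79) served as substrate for JNK3 in HepG2 lysates stimulated with IL-1beta and TNF-alpha. ATP was 10 uM final, pH 7.6. Ser73 phosphorylation was quantified by AlphaScreen (680 nm excitation).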

[8] = target: 3',5'-cyclic-AMP phosphodiesterase 4B (Homo sapiens) (UniProt Q07343); assay: qHTS Assay for Inhibitors of PDE-IV (AID 607; active = well fitted activation curve with a large enough effect in the main read-out, with a control signal flat, not every such curve was filed as active; note: % of control where 0% means no effect); conditions: HEK293 ACTOne CNG channel cells, membrane potential fluorescence; series mostly up to 22.9 µM
Procedure, shortened: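 ACTOne HEK293 cells carry a modified cAMP-gated CNG channel and express endogenous PDE4; plated 1000 cells/well, compounds up to 22.9 uM final. Membrane-potential dye fluorescence (ex 535/em 590) was read; parental cells received 10 uM forskolin + 100 uM RO 20-1724.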

[9] = qHTS Assay for Lipid Storage Modulators (AID 1519; calls by dose curve); conditions: Drosophila S3 cells, BODIPY lipid droplet/cell ratio, laser cytometry, cells loaded with oleic acid; for activity change, negative = inhibition: at 57.5 µM (top of the series)
Procedure, shortened: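 Cells seeded at 5,000 per well were treated with compounds over a concentration series and loaded with oleic acid (400 uM, as added). Lipid droplet fluorescence (488 nm excitation, 500-530 nm channel) was read by laser-scanning cytometry and normalized to 20 uM Triacsin C.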

[10] = Primary qHTS for small molecule stabilizers of the endoplasmic reticulum resident proteome: Secreted ER Calcium Modulated Protein (SERCaMP) assay (AID 1508630; active = well fitted inhibition curve with a large enough effect; note: % is set by controls: 0 for no effect and ±100 for the full control effect); conditions: SH-SY5Y GLuc-SERCaMP (Gaussia luciferase released on ER calcium loss) secretion, thapsigargin, luminescence; series mostly up to 38.4 µM
Procedure, shortened: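 The SH-SY5Y reporter protocol was run at 3 concentrations up to 38.3 uM (primary) or 11 concentrations (follow-up): 16 h compound, 100 nM thapsigargin for 4 h, then extracellular luciferase luminescence.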

[11] = measured here: cell count channel max response
[12] = measured here: lipid channel max response

Sequence of Cytochrome P450 1A2 (Homo sapiens) (P05177 whole entry, looked up): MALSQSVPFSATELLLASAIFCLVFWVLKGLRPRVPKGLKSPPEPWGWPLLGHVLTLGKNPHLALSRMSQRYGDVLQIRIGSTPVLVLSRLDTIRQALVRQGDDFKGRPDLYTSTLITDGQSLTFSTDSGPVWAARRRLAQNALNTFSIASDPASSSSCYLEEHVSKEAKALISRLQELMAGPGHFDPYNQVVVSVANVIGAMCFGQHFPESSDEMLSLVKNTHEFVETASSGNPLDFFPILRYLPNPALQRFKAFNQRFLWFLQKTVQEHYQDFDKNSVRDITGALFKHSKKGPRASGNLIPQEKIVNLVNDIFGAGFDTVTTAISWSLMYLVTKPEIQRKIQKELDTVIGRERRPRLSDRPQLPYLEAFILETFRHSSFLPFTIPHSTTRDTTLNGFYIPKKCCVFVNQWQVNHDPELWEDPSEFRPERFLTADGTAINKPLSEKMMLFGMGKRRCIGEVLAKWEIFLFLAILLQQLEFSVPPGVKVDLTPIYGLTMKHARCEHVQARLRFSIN
Sequence of Lysosomal acid glucosylceramidase (Homo sapiens) (P04062 whole entry, looked up): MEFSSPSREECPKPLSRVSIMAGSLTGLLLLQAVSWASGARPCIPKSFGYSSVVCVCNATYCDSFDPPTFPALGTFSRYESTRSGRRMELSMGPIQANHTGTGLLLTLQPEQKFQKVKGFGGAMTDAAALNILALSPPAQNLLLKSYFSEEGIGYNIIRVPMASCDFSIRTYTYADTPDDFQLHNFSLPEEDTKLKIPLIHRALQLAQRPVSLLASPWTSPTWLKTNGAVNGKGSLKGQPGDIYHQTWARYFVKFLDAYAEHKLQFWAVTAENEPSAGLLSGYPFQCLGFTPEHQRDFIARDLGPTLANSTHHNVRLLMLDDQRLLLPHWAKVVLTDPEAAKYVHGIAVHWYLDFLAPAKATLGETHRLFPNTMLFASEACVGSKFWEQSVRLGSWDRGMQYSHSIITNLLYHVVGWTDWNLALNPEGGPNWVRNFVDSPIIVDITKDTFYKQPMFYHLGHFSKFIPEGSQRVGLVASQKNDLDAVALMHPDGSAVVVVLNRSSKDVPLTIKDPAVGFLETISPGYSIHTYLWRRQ
Sequence of Glucocorticoid receptor (Homo sapiens) (P04150 whole entry, looked up, the tested form may be a part): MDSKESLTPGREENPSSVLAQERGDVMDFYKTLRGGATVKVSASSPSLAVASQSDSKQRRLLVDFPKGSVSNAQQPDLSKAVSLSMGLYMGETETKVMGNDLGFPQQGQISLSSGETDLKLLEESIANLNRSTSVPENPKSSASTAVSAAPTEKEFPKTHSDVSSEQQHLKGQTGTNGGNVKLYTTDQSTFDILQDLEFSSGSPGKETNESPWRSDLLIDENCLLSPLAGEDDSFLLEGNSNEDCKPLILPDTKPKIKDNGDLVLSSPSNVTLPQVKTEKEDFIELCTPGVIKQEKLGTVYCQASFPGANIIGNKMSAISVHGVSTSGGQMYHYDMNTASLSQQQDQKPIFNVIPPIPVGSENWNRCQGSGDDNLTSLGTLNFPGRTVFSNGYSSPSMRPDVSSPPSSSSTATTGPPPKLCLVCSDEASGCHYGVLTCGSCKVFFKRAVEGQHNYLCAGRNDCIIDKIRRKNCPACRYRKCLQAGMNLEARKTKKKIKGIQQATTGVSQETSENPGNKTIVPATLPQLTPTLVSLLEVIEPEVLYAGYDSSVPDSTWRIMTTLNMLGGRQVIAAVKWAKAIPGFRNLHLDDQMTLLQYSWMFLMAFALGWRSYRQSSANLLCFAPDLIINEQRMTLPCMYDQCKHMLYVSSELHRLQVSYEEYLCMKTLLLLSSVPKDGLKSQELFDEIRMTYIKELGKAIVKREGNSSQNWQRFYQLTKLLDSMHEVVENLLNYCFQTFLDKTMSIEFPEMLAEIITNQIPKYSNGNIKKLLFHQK
Sequence of 3',5'-cyclic-AMP phosphodiesterase 4B (Homo sapiens) (Q07343 whole entry, looked up): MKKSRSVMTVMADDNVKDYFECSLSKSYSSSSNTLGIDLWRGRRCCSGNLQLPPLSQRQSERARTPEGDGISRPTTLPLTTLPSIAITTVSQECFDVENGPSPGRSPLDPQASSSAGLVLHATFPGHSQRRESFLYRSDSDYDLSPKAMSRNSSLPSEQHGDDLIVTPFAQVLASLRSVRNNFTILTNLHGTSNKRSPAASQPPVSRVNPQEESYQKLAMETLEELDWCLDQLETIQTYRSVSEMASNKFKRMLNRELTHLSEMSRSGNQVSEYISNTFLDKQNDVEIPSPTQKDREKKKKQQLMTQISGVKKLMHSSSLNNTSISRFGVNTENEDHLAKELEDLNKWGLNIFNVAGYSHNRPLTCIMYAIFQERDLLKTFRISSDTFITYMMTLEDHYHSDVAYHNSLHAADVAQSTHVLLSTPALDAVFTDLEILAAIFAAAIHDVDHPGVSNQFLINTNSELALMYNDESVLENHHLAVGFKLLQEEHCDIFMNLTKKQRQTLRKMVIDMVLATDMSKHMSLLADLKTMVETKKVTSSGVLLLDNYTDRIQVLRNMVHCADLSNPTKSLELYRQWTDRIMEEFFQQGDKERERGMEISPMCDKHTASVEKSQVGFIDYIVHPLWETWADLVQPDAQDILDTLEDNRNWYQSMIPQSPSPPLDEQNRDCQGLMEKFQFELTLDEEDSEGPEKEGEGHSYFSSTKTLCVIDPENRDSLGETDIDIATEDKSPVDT

O=C(Nc1cccc(F)c1)N1CCC2(CCNCC2)CC1
Potency [1]: > 11.4 µM (inactive)
activity change, negative = inhibition [2]: -5.25% (inactive)
Potency [3]: inactive
activity change, negative = inhibition [4]: -3.25% (inactive)
activity, negative = inhibition [5]: -4.9% (inactive)
Potency [6]: > 46 µM (inactive)
outcome [7]: inactive
Potency [8]: inactive
activity change, negative = inhibition [9]: 2.6% (inactive)
max response [9, 11]: 17.4%
max response [9, 12]: 23.2%
Potency [10]: inactive

CC(=O)N1CCC2(CCCN(c3ccccn3)C2)CC1
Potency [1]: > 11.4 µM (inactive)
activity change, negative = inhibition [2]: 4.59% (inactive)
Potency [3]: inactive
activity change, negative = inhibition [4]: 3.45% (inactive)
activity, negative = inhibition [5]: -5.49% (inactive)
Potency [6]: > 46 µM (inactive)
outcome [7]: inactive
Potency [8]: inactive
activity change, negative = inhibition [9]: 5.15% (inactive)
max response [9, 11]: 19.4%
max response [9, 12]: 28%
Potency [10]: inactive

CC(=O)N1CCC2(CCN(Cc3cc(C(F)(F)F)cc(C(F)(F)F)c3)CC2)CC1
Potency [1]: > 11.4 µM (inactive)
activity change, negative = inhibition [2]: -20.5% (inactive)
Potency [3]: 15.8 µM (active)
activity change, negative = inhibition [4]: -19.4% (inactive)
activity, negative = inhibition [5]: 8.31% (inactive)
Potency [6]: > 46 µM (inactive)
outcome [7]: inactive
Potency [8]: inactive
activity change, negative = inhibition [9]: 2.13% (inactive)
max response [9, 11]: 6.37%
max response [9, 12]: 10.7%
Potency [10]: inactive

COCC(=O)N1CCC2(CC1)CCN(C(=O)Nc1ccc(OC)cc1)CC2
Potency [1]: > 11.4 µM (inactive)
activity change, negative = inhibition [2]: -6.71% (inactive)
Potency [3]: inactive
activity change, negative = inhibition [4]: 6.08% (inactive)
activity, negative = inhibition [5]: -0.498% (inactive)
Potency [6]: > 46 µM (inactive)
outcome [7]: inactive
Potency [8]: inactive
activity change, negative = inhibition [9]: 4.36% (inactive)
max response [9, 11]: 13.2%
max response [9, 12]: 20.1%
Potency [10]: inactive

COc1ccc(C(=O)N2CCC3(CC2)CN(C(=O)Nc2ccccc2)C3)cc1
Potency [1]: > 11.4 µM (inactive)
activity change, negative = inhibition [2]: -1.19% (inactive)
Potency [3]: 25.1 µM (active)
activity change, negative = inhibition [4]: 22.2% (inactive)
activity, negative = inhibition [5]: -10.2% (inactive)
Potency [6]: > 46 µM (inactive)
outcome [7]: inactive
Potency [8]: inactive
activity change, negative = inhibition [9]: 5.49% (inactive)
max response [9, 11]: 8.4%
max response [9, 12]: 17.6%
Potency [10]: inactive

COCC(=O)N1CCC2(CCCN(C(=O)Nc3cccc(F)c3)C2)CC1
Potency [1]: > 11.4 µM (inactive)
activity change, negative = inhibition [2]: -4.55% (inactive)
Potency [3]: inactive
activity change, negative = inhibition [4]: 3.84% (inactive)
activity, negative = inhibition [5]: -4.68% (inactive)
Potency [6]: > 46 µM (inactive)
outcome [7]: inactive
Potency [8]: inactive
activity change, negative = inhibition [9]: 7.2% (inactive)
max response [9, 11]: 4.52%
max response [9, 12]: 14.2%
Potency [10]: inactive

CS(=O)(=O)N1CCC2(CC1)CN(C(=O)Nc1ccccc1)C2
Potency [1]: > 11.4 µM (inactive)
activity change, negative = inhibition [2]: -5.74% (inactive)
Potency [3]: inactive
activity change, negative = inhibition [4]: 11.2% (inactive)
activity, negative = inhibition [5]: 8.65% (inactive)
Potency [6]: > 46 µM (inactive)
outcome [7]: inactive
Potency [8]: inactive
activity change, negative = inhibition [9]: 4.59% (inactive)
max response [9, 11]: 6.27%
max response [9, 12]: 16.7%
Potency [10]: inactive

O=S(=O)(c1ccccc1)N1CCC2(CC1)CN(c1ncccn1)C2
Potency [1]: > 11.4 µM (inactive)
activity change, negative = inhibition [2]: -2.52% (inactive)
Potency [3]: inactive
activity change, negative = inhibition [4]: 26.7% (inactive)
activity, negative = inhibition [5]: -1.43% (inactive)
Potency [6]: > 46 µM (inactive)
outcome [7]: inactive
Potency [8]: inactive
activity change, negative = inhibition [9]: 4.75% (inactive)
max response [9, 11]: 14.7%
max response [9, 12]: 20.8%
Potency [10]: inactive

COCC(=O)N1CCC2(CC1)CN(C(=O)Nc1cccc(C#N)c1)C2
Potency [1]: > 11.4 µM (inactive)
activity change, negative = inhibition [2]: 12.3% (inactive)
Potency [3]: inactive
activity change, negative = inhibition [4]: 9.29% (inactive)
activity, negative = inhibition [5]: 11.7% (inactive)
Potency [6]: > 46 µM (inactive)
outcome [7]: inactive
Potency [8]: inactive
activity change, negative = inhibition [9]: 1.93% (inactive)
max response [9, 11]: 8.59%
max response [9, 12]: 11%
Potency [10]: inactive

CN1CC[C@@]2(CCCN(C(=O)c3cccc(F)c3)C2)C1
Potency [1]: > 11.4 µM (inactive)
activity change, negative = inhibition [2]: -5.96% (inactive)
Potency [3]: inactive
activity change, negative = inhibition [4]: -2.53% (inactive)
activity, negative = inhibition [5]: -8.35% (inactive)
Potency [6]: > 46 µM (inactive)
outcome [7]: inactive
Potency [8]: inactive
activity change, negative = inhibition [9]: 3.45% (inactive)
max response [9, 11]: 3.46%
max response [9, 12]: 12.3%
Potency [10]: inactive

CC(=O)N1CCC2(CCN(Cc3nccs3)CC2)CC1
Potency [1]: > 11.4 µM (inactive)
activity change, negative = inhibition [2]: 3.58% (inactive)
Potency [3]: inactive
activity change, negative = inhibition [4]: -2.08% (inactive)
activity, negative = inhibition [5]: 17% (inactive)
Potency [6]: > 46 µM (inactive)
outcome [7]: inactive
Potency [8]: inactive
activity change, negative = inhibition [9]: -0.294% (inactive)
max response [9, 11]: 3.24%
max response [9, 12]: 5.77%
Potency [10]: inactive

O=C(Nc1ccccc1)N1CCC2(CC1)CCN(C(=O)c1cnccn1)CC2
Potency [1]: > 11.4 µM (inactive)
activity change, negative = inhibition [2]: -8.59% (inactive)
Potency [3]: inactive
activity change, negative = inhibition [4]: 11.9% (inactive)
activity, negative = inhibition [5]: 2.97% (inactive)
Potency [6]: > 46 µM (inactive)
outcome [7]: inactive
Potency [8]: inactive
activity change, negative = inhibition [9]: 6.14% (inactive)
max response [9, 11]: 7.98%
max response [9, 12]: 21.7%
Potency [10]: inactive

CC(=O)N1CCC2(CCN(Cc3ccncc3)CC2)CC1
Potency [1]: > 11.4 µM (inactive)
activity change, negative = inhibition [2]: 5.96% (inactive)
Potency [3]: inactive
activity change, negative = inhibition [4]: -0.25% (inactive)
activity, negative = inhibition [5]: -6.6% (inactive)
Potency [6]: > 46 µM (inactive)
outcome [7]: inactive
Potency [8]: inactive
activity change, negative = inhibition [9]: 2.82% (inactive)
max response [9, 11]: 7.01%
max response [9, 12]: 14.4%
Potency [10]: inactive

COC(=O)N1CCC[C@@]2(CCN(C(=O)Nc3ccccc3)C2)C1
Potency [1]: > 11.4 µM (inactive)
activity change, negative = inhibition [2]: -3.51% (inactive)
Potency [3]: 12.6 µM (active)
activity change, negative = inhibition [4]: 8.29% (inactive)
activity, negative = inhibition [5]: -0.455% (inactive)
Potency [6]: > 46 µM (inactive)
outcome [7]: inactive
Potency [8]: inactive
activity change, negative = inhibition [9]: 3.74% (inactive)
max response [9, 11]: -3.53%
max response [9, 12]: 3.51%
Potency [10]: inactive
